Screening results deposited in PubChem by National Center for Advancing Translational Sciences (NCATS).
This excerpt belongs to a sample that is enriched for hits.
12-LOX inh – inhibitors of human 12S-lipoxygenase ALOX12; P18054; purified 12hLO, xylenol orange hydroperoxide absorbance; Potency, µM (highest dose often 108 µM), for the others: top-dose activity change, negative = inhibition, most hits filed as inhibitors; 580,000 compounds, 1.1% hits; AID 1671190; note: potency is the fitted concentration of half-maximal effect
Target sequence (P18054 whole entry, looked up): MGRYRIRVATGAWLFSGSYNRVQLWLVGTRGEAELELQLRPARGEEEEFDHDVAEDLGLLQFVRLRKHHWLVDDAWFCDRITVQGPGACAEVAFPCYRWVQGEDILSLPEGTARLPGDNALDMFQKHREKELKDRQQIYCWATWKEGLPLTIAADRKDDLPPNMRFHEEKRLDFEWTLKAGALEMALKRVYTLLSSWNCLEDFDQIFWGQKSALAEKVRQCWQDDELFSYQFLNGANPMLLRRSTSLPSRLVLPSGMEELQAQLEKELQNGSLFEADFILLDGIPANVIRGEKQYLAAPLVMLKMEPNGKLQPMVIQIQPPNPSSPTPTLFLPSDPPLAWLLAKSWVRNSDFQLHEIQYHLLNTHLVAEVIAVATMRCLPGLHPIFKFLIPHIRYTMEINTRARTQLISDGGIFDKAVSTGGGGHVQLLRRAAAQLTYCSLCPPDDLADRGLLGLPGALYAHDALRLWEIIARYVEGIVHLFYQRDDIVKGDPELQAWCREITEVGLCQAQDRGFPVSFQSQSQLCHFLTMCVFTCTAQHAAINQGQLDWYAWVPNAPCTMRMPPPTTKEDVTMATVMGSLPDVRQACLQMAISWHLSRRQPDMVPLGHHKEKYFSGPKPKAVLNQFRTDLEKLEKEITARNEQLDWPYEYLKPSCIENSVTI
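Hydroperoxide product was detected by ferrous iron/xylenol orange as the 573 to 405 nm absorbance ratio. Arachidonic acid at 40 uM (final) was turned over for 30 min at room temperature by 150 nM human 12hLO, pH 7.0 Hepes buffer, after 15 min compound preincubation.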
HT1080 IDH1KD tx – HT-1080 IDH1 knockdown cell toxicity (counter line); HT-1080 IDH1 knockdown viability, ATP luminescence, 48 h; Potency, µM (doses to about 46.1 µM), inactives show at the top dose activity, negative = toxicity, hits mostly cytotoxic; 360,000 compounds, 2% hits; AID 686971;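 note: potency is the fitted concentration of half-maximal effect; 0% = DMSO wells and -100% = cell-free medium wells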
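Using the IDH1-knockdown HT-1080 line run in the same batch and compound series as the NT line, viability after 48 h at 37 °C was determined by CellTiter-Glo luminescence and expressed as % activity.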
DT40 TDP1 CPT – DT40-hTDP1 cell growth loss with CPT | 420,000 compounds, 12% hits | Potency, µM (top dose mostly 46.2 µM), for the others: at the highest dose activity change, negative = growth inhibition, usual class: inhibitors | chicken DT40 Tdp1-/-;hTDP1 cells + 20 nM CPT, ATP luminescence, 48 h; note: potency is the fitted concentration of half-maximal effect; nearly all actives have a fitted effect of over 55% in size
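Cell growth measured by CellTiter-Glo luminescence after a minimum 48 h, 37 C compound exposure with 20 nM CPT in Tdp1-knockout DT40 cells stably expressing hTDP1, seeded 400/well; qHTS titration format.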
HT1080NT lethal – kills 2HG-producing HT-1080-NT fibrosarcoma cells. HT-1080-NT fibrosarcoma viability, CellTiter-Glo ATP luminescence, 48 h. Potency, µM (doses to about 46.1 µM), inactives show top-dose activity, negative = less viability, actives largely listed as cytotoxic. 360,000 compounds, 1.6% hits. AID 686970;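 note: NT is the 2HG producing partner of a matched IDH1 knockdown line; potency is the fitted concentration of half-maximal effect; 0% = DMSO-treated cells and -100% = media-only wells without cells; nearly all actives have a fitted effect of over 55% in size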
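HT-1080-NT fibrosarcoma cells (2HG-overproducing), 750 cells/well in RPMI with 5% FBS, dosed after 2 h and incubated 48 h at 37C. CellTiter-Glo luminescence normalized to DMSO and no-cell wells; concentration-response curves fitted and classed.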
DT40 TDP1 no CPT – qHTS for Inhibitors of human tyrosyl-DNA phosphodiesterase 1 (TDP1): qHTS in cells in absence of CPT; 420,000 compounds, 15% hits; Potency, µM (doses to about 46.2 µM), for inactives: top-dose activity change, negative = growth inhibition, most hits filed as inhibitors; DT40 Tdp1-/- hTDP1 cells, no CPT, ATP luminescence, 48 h; note: potency is the fitted concentration of half-maximal effect; nearly all actives have a fitted effect of over 55% in size
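Luminescent ATP content (CellTiter-Glo) served as the growth readout. Knockout chicken DT40 cells expressing human TDP1 were exposed to compounds without camptothecin for a minimum 48 hr at 37 °C.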
IL1B secr inh – inhibitors of inflammasome signaling (IL-1 beta secretion) | activity change, % at 57.5 µM | 360,000 compounds, 4.7% hits | THP-1 LPS/ATP IL-1B secretion, AlphaLISA, 16 h; stronger effect = lower value | AID 743279; in the data active = activity change below about -50%; inconclusive = mostly about -30% to -49%
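Secreted IL-1B measured by AlphaLISA bead assay after 16 h compound exposure of THP-1 cells; compounds (final up to 57.5 uM) added 1 h before LPS (250 ng/mL) and ATP (1.25 mM) stimulation; lower signal means less secretion.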
* hit, by the source's call; i = inactive; ? = inconclusive; . = not tested or not shown; [ ] = dose if it differs, or a comment. Unless noted, calls come from the whole dose curve; as a rule, active = well fitted curve in the direction sought with a large enough effect; inconclusive = small, poorly fitted or top-dose-only effect, or another doubt; inactive = no such curve, though single readings can be large; an effect the other way counts as inactive or inconclusive. Unless noted, % is set by controls: 0 for no effect and ±100 for the full control effect.

SMILES	12-LOX inh	HT1080 IDH1KD tx	DT40 TDP1 CPT	HT1080NT lethal	DT40 TDP1 no CPT	IL1B secr inh
O=C(COC(=O)c1c2c(nc3ccccc13)/C(=C\c1ccco1)CC2)NC1CCCC1	7.08µM*	-12.3%	16.4µM*	0.0%	23.1µM*	-12.9
Cc1ccc2c(C)c(CCC(=O)N3CCCCCC3)c(=O)oc2c1	41.1%	.	.	.	.	.
COc1cc(/C=N/N2CCN(C3c4ccccc4-c4ccccc43)CC2)ccc1O	11.3%	?	25.9µM*	?	23.1µM*	0.0
Cc1ccccc1OCC(O)CNC1CCC(NCC(O)COc2ccccc2C)CC1 (stereo unspecified)	?	2.31µM*	3.66µM*	2.91µM*	2.31µM*	-97.6*
Cc1ccc(CN2CCC3(CC2)Cc2ccccc2CNC3=O)cc1C	0.7%[6.33 µM]	.	.	.	.	.
CCc1ccc(NC(=O)Cn2c(=O)n(-c3ccc(OC)cc3)c(=O)c3ccc(C(=O)NCc4ccc(C)cc4)cc32)cc1	?	.	10.3µM*	.	7.31µM*	.
Cc1ccc(NC(=O)c2cc3ccccc3o2)nc1	7.1%	-16.1%	-0.4%	-19.8%	5.2%	-96.2*
CC1CCN(c2ccc(NC(=O)c3ccccc3SC3CCS(=O)(=O)C3)cc2)CC1 (stereo unspecified)	6.31µM*	.	.	.	.	.
COc1ccc(C(=O)c2sc(Nc3ccccc3)nc2C)cc1	?	?	?	-18.5%	?	-70.1*
O/N=C1\CCOc2ccccc21	-13.3%	.	.	.	.	.
O=C(NCc1ccccc1Cl)c1ccc(CS(=O)(=O)c2ccc(Br)cc2)o1	?	.	23.1µM*	.	13µM*	.
COc1ccc(CSc2ccc(-c3nc4ccccn4c3NCc3ccccc3)cc2OC)cc1	-12.9%	-1.8%	9.2µM*	-25.1%	8.2µM*	?
CC(C)N(Cc1ccccc1)C(=O)CCc1ccccc1	-5.5%	3.2%	14.6µM*	-2.0%	?	-24.2
COc1ccc(C2c3c(n(C)c4ccccc34)C(=O)N2CC(=O)Nc2cccc(Cl)c2C)cc1 (stereo unspecified)	-19.1%	.	?	.	?	.
CCCn1cc2c3c(cccc31)CN(C(=O)COc1ccccc1)CC2	-1.5%	.	.	.	.	.
C=CCc1c(C)c2ccc(OCC(=O)c3ccccc3)cc2oc1=O	19.5%	.	.	.	.	.
C/C(=N\NC(=O)c1cc(-c2cccnc2)nc2ccccc12)c1ccccc1O	0.2%	9.2µM*	4.61µM*	-11.5%	3.66µM*	63.1
OCCCn1c(C2CCCN2c2nc(-c3ccc(F)cc3)cs2)nc2cc(Cl)c(N3CCCCC3)cc21 (stereo unspecified)	-7.6%	0.4%	?	0.7%	20.6µM*	15.3
CCCNC(=O)CN(C)C(=O)NC(c1ccc(C(C)C)cc1)C(C)C (stereo unspecified)	66.5%	.	.	.	.	.
COCCNc1ccc([N+](=O)[O-])cc1C(=O)Nc1cccc(C)n1	0.0%	-10.8%	13µM*	0.1%	?	0.0
CCC(C)Oc1ccc(C(=O)Nc2ccc(CN3CCOCC3)cc2)cc1 (stereo unspecified)	?	-29.6%	20.6µM*	?	14.6µM*	?
CCCCN(Cc1ccccc1)c1ccc(C(=O)O)cc1NS(=O)(=O)c1ccc(C)c(C)c1	8.91µM*	.	.	.	.	.
O=C(CSCc1ccc(F)cc1Br)Nc1ccc2c(c1)OCCO2	0.0%	.	.	.	.	.
Cc1oc(-c2ccccc2)nc1CC(=O)N1CCC(N2CCCCC2)CC1	5.5%	.	.	.	.	.
O=C(Nc1nnc(-c2cccs2)o1)c1cc(-c2ccccc2)nc2ccccc12	-2.1%	?	13µM*	?	14.6µM*	81.8
SMILES	12-LOX inh	HT1080 IDH1KD tx	DT40 TDP1 CPT	HT1080NT lethal	DT40 TDP1 no CPT	IL1B secr inh
Cc1nn2c(Nc3ccc(F)cc3)c3c(nc2c1-c1ccccc1)CCC3	-13.8%	9.5%	-17.6%	8.2%	-2.2%	11.0
COc1ccc(CNC2CCCc3ccccc32)cc1OC (stereo unspecified)	-10.8%	-0.1%	?	-22.1%	18.4µM*	-8.1
CCCSc1nnc(Cn2c(=O)sc3ccccc32)n1-c1ccccc1	358.8%	12.1%	?	8.7%	18.4µM*	15.2
Cc1ccc(NNC(=O)c2cc(C)on2)c(C)c1	?	8.2µM*	7.7%	?	-20.9%	2.8
Cc1ccc(NCc2nnc(SCC(=O)Nc3ncc(C)s3)n2CC2CCCO2)c(C)c1 (stereo unspecified)	7.4%	-5.8%	-7.7%	-10.0%	?	-9.6
COC(=O)C(C)N1C(=O)S/C(=C/c2cc(C)n(-c3ccccn3)c2C)C1=O (stereo unspecified)	?	0.8%	?	1.7%	16.4µM*	26.2
COc1ccc2cc(C(=O)N/N=C/c3cc(OC)c(OC)c(OC)c3)[nH]c2c1	-0.6%	-1.4%	-21.6%	-3.6%	-9.0%	?
O=C(O)CC(NCc1ccccc1)c1ccccc1 (stereo unspecified)	-29.8%	.	.	.	.	.
O=C(Nc1ccn(CCCN2CCN(c3ccccc3)CC2)c(=O)n1)OCc1ccccc1	?	-0.7%	?	-23.4%	14.6µM*	-22.6
COc1cc(C(=O)NC(=S)NCc2ccncc2)cc(OC)c1OC	?	0.8%	?	-2.0%	20.6µM*	-25.5
O=Cc1cccc(OCc2ccc(Br)cc2)c1	-36.7%	.	.	.	.	.
CCc1nc(-c2c3n(c(=O)n(CC(=O)Nc4cccc(C#N)c4)c2=O)CCCCC3)no1	2.9%	.	.	.	.	.
Cc1ccc(NS(=O)(=O)c2cc(C(=O)O)cc3c2CCC3)c(F)c1	-3.6%	.	.	.	.	.
CCN(C(=O)CN1C(=O)NC2(CCCc3ccccc32)C1=O)c1ccc(F)cc1 (stereo unspecified)	436.9%	8.4%	?	-4.3%	16.4µM*	4.3
COc1ccc2nc3ccccc3[n+]([O-])c2c1	?	-5.1%	-10.5%	-11.3%	?	-25.1
Oc1ccc(/C=N/Nc2ccc(C(F)(F)F)cn2)cc1	?	?	?	?	-22.1%	-94.8*
C=CC(=O)NC(NC(=O)C=C)c1ccc(Cl)cc1	6.4%	.	.	.	.	.
COc1ccc(COc2cccc(C=O)c2)cc1	15.8%	-11.6%	3.66µM*	-19.0%	4.61µM*	14.5
C=CCCC(CN1CCCC1)Oc1ccc(C(=O)N2CCCC2)cn1 (stereo unspecified)	17.3%	.	.	.	.	.
CCc1nc2nc(C)cc(C)n2c1Nc1ccc(OC)cc1	-29.3%	0.9%	?	2.1%	18.4µM*	44.0
